Source: PubChem
CHX counter: affects cycloheximide protein synthesis inhibition readout, counter-screen; AID 2314; 300,000 compounds, 12% hits; max response, %; cell reporter, cycloheximide protein synthesis inhibition counterscreen; in the data active means max response mostly above about 13%, no sharp cut-off; inactive means mostly below about 14%; further: read at 38.3 µM for the half of the compounds with a filed dose; 0% is about no effect
Shiga toxin inh: inhibitors of Shiga toxin in Vero cells. inhibition, % at 38.7 µM. Vero cells, Shiga toxin protein synthesis inhibition reporter. 290,000 compounds, 9.2% hits; in the data active means inhibition mostly above about 28%, no sharp cut-off; inactive means mostly below about 43%; further: 0% is about no effect
NS1 function inh: blocks influenza NS1 protein function | AID 2326 | Potency, µM (titrated, usually from 46.1 µM), inactives show at the top dose activity, positive = more growth | 270,000 compounds, 0.4% hits; calls by dose curve; further: potency means the concentration at half of the fitted maximal effect; actives are rising curves; nearly all actives have a fitted effect of over 50% in size
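S. cerevisiae expressing influenza A NS1, grown in glucose, washed, then diluted 1:100 into pH 6.0 -URA galactose medium with 23 nl compound. Growth recovery read as OD600; NS1-free strain serves as control.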
Pf growth 48h: inhibits P. falciparum growth in the first generation, 48 h | P. falciparum luciferase growth in erythrocytes, 48 h | 310,000 compounds, 5.9% hits | Potency, µM (top dose mostly 28.7 µM), for the others: at the top dose activity change, negative = inhibition, usual class: inhibitors; further: potency means the concentration at half of the fitted maximal effect; on the % scale 0 is the no-effect control and ±100 the full control effect
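Here the parasites carry a stable luciferase gene and grow inside erythrocytes in Albumax-based RPMI medium with compound for one erythrocytic cycle. Activity is scored as loss of luminescent signal.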
Pf growth 96h: inhibits malaria parasite growth, 96 h. P. falciparum luciferase reporter growth, 96 h. Potency, µM (titrated, usually from 28.7 µM), for the others: at the top dose activity change, negative = inhibition, usual class: inhibitors. 320,000 compounds, 6.9% hits; further: potency means the concentration at half of the fitted maximal effect; on the % scale 0 is the no-effect control and ±100 the full control effect
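Plates of compound plus infected erythrocytes (2% hematocrit, 0.05% parasitemia final) incubate 96 hours, 37 C, 5% CO2. Detection reagent added; reduced luminescence from the parasites' luciferase reporter flags inhibition.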
Numbers without * were called inactive; i = inactive; ? = inconclusive; / = no result shown; [ ] = dose if it differs, or a comment. Compounds with a hit are over-represented: about 21% of the library has one in this group of screens. Unless noted, the call rests on the fitted dose curve; in most records, active means well fitted inhibition curve with a large enough effect; inconclusive means small, poorly fitted or top-dose-only effect, or another doubt; inactive means no such curve, though single readings can be large or run the other way.

SMILES	CHX counter	Shiga toxin inh	NS1 function inh	Pf growth 48h	Pf growth 96h
CC(C)[N+](C)(CCOC(=O)C1c2ccccc2Oc2ccccc21)C(C)C	-4.1	-7.4	-3.3%	?	0.0147µM*
Cc1csc(NC(=O)c2ccccc2[N+](=O)[O-])n1	-5.3	-17.5	-0.3%	/	73.8%
COC(=O)C(CCSC)NC(=O)Cn1ncc2c(=O)oc3ccc(C)cc3c21 (stereo not given)	-2.1	-1.8	-11.1%	24.3%	14.7µM*
O=C(CSc1nnc(-c2ccccc2)o1)Nc1ccccc1F	22.9*	6.0	-15.9%	/	17.2%
COCCNC(=O)c1cc(-c2ccccc2OC)on1	17.4*	131.4	-28.9%	/	?
O=C(NCc1ccncc1)Nc1ccccc1F	1.7	6.5	-4.0%	26.6%	?
COc1ccc(-c2nc(NC(=O)c3ccccc3)sc2-c2ccc([N+](=O)[O-])cc2)cc1	0.7	-10.8	27.0%	-13.1%	?
CCOC(=O)c1sc(NC(=O)CCCn2nc([N+](=O)[O-])c(Cl)c2C)c(C(=O)OCC)c1C	-0.7	-1.4	1.9%	2.3%	1.31µM*
C(=N\N(Cc1ccccc1)c1ccccc1)/c1ccco1	3.1	22.6	/	-1.1%	-10.4%
CCN(CC)C(=O)CSc1nc2cc(OC)c(OC)cc2c(=O)n1Cc1ccc(Cl)cc1	-5.0	-21.4	4.6%	11.7µM*	?
C[C@]12CC[C@@H]3c4ccc(O)cc4CC[C@H]3[C@@H]1CCC2=O	1.8	18.5	-20.3%	?	13.1µM*
COc1ccc(C(=O)NCCS(=O)(=O)N2CCC3(CC2)OCCO3)cc1	/	/	/	40.2%	70.5%
O=C(CSc1nnnn1-c1ccc2c(c1)OCCO2)N1CCN(C(=O)c2ccco2)CC1	-2.5	14.6	1.3%	-24.9%	3.2%
Cc1nc(Nc2ccc(F)cc2)[nH]c(=O)c1CCC(C)C	5.8	-0.1	-106.1%	5.86µM*	/
CC(Sc1nc2ccccc2c(=O)n1CCc1ccc(S(N)(=O)=O)cc1)C(=O)NC(N)=O (stereo not given)	-8.6	2.0	12.8%	?	-4.2%
CC(=O)Nc1nc2ccc(S(=O)(=O)N3CCCC3)cc2s1	5.2	-8.7	5.1%	-6.5%	?
CN(C(=O)COC(=O)c1cc(NS(=O)(=O)c2cc([N+](=O)[O-])ccc2Cl)ccc1O)C1CCCCC1	-2.2	16.9	?	0.9%	3.3%
CCCn1c(SCC(=O)Nc2cccc(C)n2)nnc1-c1ccco1	-4.4	-0.3	-0.4%	?	9.5%
C=CCn1cccc(C(=O)Nc2ccc(OC)c(OC)c2)c1=O	36.4	27.9	/	34.2%	40.6%
COc1cccc(OC)c1C(=O)N1CCOCC1	-2.3	11.2	-2.0%	-8.1%	14.7µM*
Cc1ccc[n+](CC(=O)c2ccc(NC(=O)c3ccccc3)cc2)c1	0.9	-14.9	/	?	?
N=C(N)SCc1cccc2c(=O)cc(-c3ccccc3)oc12	/	/	13.7%	/	/
COC(=O)c1cc(OC)c(OC)cc1NC(=O)c1cccc(C)c1	-1.1	-7.5	0.7%	?	-17.5%
O=C(N/N=C\c1ccc(S(=O)(=O)O)o1)c1ccc2c(c1)OCO2	-3.0	-3.9	-4.3%	-6.3%	?
Fc1ccc(Nc2nc(N3CCOCC3)nc(N3CCOCC3)n2)cc1Cl	-6.0	2.4	9.3%	?	13.1µM*
SMILES	CHX counter	Shiga toxin inh	NS1 function inh	Pf growth 48h	Pf growth 96h
O=C1CC(NS(=O)(=O)c2ccccc2)CN1c1ccc2c(c1)OCCO2 (stereo not given)	/	/	/	-1.2%	?
COc1ccc(CCC(C)NC2C3CC4CC(C3)CC2C4)cc1 (stereo not given)	-2.3	-12.5	-4.2%	?	?
CC1Cc2cc(S(=O)(=O)N3CCN(C)CC3)ccc2N1C(=O)C1CC1 (stereo not given)	14.4	9.2	-11.0%	?	5.86µM*
CSc1c(CC(=O)Nc2ccccc2)n(Cc2ccccc2)c2ccccc12	-2.6	-3.3	3.2%	11.7µM*	?
O=C(O)c1ccc(Cl)cc1NC(=O)C1CCCO1 (stereo not given)	-3.5	-2.9	-5.5%	-2.7%	14.1%
Cc1nn(C)c(C)c1/C=C(/C(=O)C(C)(C)C)n1cncn1	-0.9	17.0	-0.8%	-12.6%	-25.5%
COC(=O)C1CCN(C(=O)CSc2nnc(-c3ccncc3)o2)CC1	-2.6	-5.8	7.8%	12.7%	5.22µM*
COc1cccc(NC(=O)C2C3CC4OC(=O)C2C4C3)c1 (stereo not given)	-2.7	-8.0	12.8%	-3.1%	20.1%
CN(c1ccc(C(=O)Nc2ccc(CC#N)cc2)cc1)S(C)(=O)=O	18.8	57.7*	/	31.6%	70.0%
CNC(=S)N(Cc1ccc(OC)cc1)C1CC(=O)N(c2ccc(Cl)cc2)C1=O (stereo not given)	0.5	-14.7	7.2%	?	0.928µM*
O=C(N/N=C/c1ccccc1OC(=O)c1ccc2c(c1)OCO2)c1ccccc1	20.6*	64.1*	19.4%	10.5%	1.4%
NCCCNC(=O)c1ccc(/C=N/O)nc1	-5.3	-14.1	-1.2%	31.2%	1.0%
O=C(CSc1nnc2ccccn12)NC(=O)Cc1ccccc1	5.8	-2.6	2.6%	23.1%	20.6%
CCN1C(=O)c2n[nH]c(C(=O)OC)c2C1=O	5.9	5.1	24.3%	?	10.4µM*
CC(NC(=O)C1(c2cccs2)CCOCC1)c1ccccc1 (stereo not given)	-2.6	-9.5	6.4%	-7.2%	-20.6%
S=C(NCCc1ccccc1)N1CCOCC1	40.5*	74.6*	1.6%	32.5%	62.4%
Cc1nn(-c2ccccc2)c(C)c1C(=O)OCc1ccc(C#N)cc1	36.4*	24.8	-10.4%	-10.5%	4.9%
Brc1ccc(-c2nnc(-c3ccco3)o2)cc1	47.0*	73.4*	-65.4%	121.6%	372.5%
COc1ccc(OCC(=O)Nc2c3c(nn2-c2ccc(OC)cc2)CS(=O)(=O)C3)cc1	-4.7	-6.7	0.8%	76.8%	-6.3%
COc1cccc(-c2nn(C)c3sc(C(=O)Nc4ccc5c(c4)OCCO5)cc23)c1	60.7*	74.7*	-8.6%	?	27.5%
CCC(C)NC(=O)CN1C(=O)NC2(CCc3ccccc3C2)C1=O (stereo not given)	-4.4	-13.9	0.7%	-7.3%	14.1%
COc1ccccc1N1C(=O)C(Cl)=C(Nc2ccccc2O)C1=O	31.5*	102.5*	/	7.9%	32.4%
O=C(Nc1ccc2ncccc2c1)c1ccccc1	-1.4	-3.3	-2.8%	1.2%	?
CCC(Sc1nc(C)cc(C)n1)C(=O)NC1=NN=C(c2ccc(C)cc2)CS1 (stereo not given)	-4.8	-24.2	10.9%	?	10.4µM*
CCc1ccn2cc(-c3ccc4c(c3)OCO4)nc2c1	5.2	-24.0	-69.2%	11.6%	130.2%
Cn1nnnc1SCCOc1ccc(C#N)cc1	-3.2	11.6	1.0%	/	-16.6%
c1ccc(Nc2nc(Nc3ccccc3)nc(N3CCNCC3)n2)cc1	-1.1	-7.7	16.7%	?	9.28µM*
COc1ccc(OC)c(N(C(=O)c2snc(C(N)=O)c2N)C(C(=O)NCc2ccccc2)c2ccc(O)cc2)c1 (stereo not given)	-3.2	1.4	-46.4%	10.4µM*	13.1µM*
